Experimental data as given in the supplement of paper PMC6555819.

Each sequence was assayed on PPARg:RXRa DBDmut IVT, anti-RXR (DBD mutation: RXRa K156A/R161A, NR concentration 270 nM, RXRa partner concentration 90 nM) (assay: PBM binding z-score (relative to random genomic background probes); higher = stronger binding; sequences stand for … in GC…GCGATTGACAGCGTAGAATGAAGG).
How it was run: (§1)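 On custom Agilent 4×180K arrays, double-stranded probes with 34-nt variable regions carried direct-repeat seeds, single-nucleotide variants, half-site ablations or random human genomic background. Ligand-free nuclear receptor dimers were applied for 1 h, and binding was read with antibodies against each partner (one per run). Binding z-scores come from regression-normalized fluorescence, with the random background probes as reference.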
CGTCCAAGGTTAGAGAGGTCAGTGAATGCCGAGT gave a PBM binding z-score of 0.939.
Sequence TCTAGCTGGCCAGAGGGTCACTCAAGAGGTACGG has a PBM binding z-score of 0.731.
TCTATTAGTTGAGTAGGGCAACCGAAACAGCGGA showed a PBM binding z-score of 2.19.
For GGAACGAGGGCAAAGTTGAGAGCATCTGTCGACG, the PBM binding z-score was 4.15.
For CCTATGAGTTGACCATAAGGGCAACCGAAGCTCG, the PBM binding z-score was -0.0484.
CAAACTAGGTCACGAAAGGTCAAAGTAGAATGAC was tested, and the PBM binding z-score was 8.54.
With GCTAGCAGGACATTTGGGTCACTCAATGACGGGC the PBM binding z-score was 1.29.
GCGACTGGGGCAAAGCAGGTTACCAAAAGGTTGG showed a PBM binding z-score of 4.78.
With CCTAGTTCGTCAGGAGGTCACACACCGGATATGA the PBM binding z-score was 1.04.
With GCTGCTAGGTCAATTGATGGTCAGCTAAAGCTCG the PBM binding z-score was 4.15.
With TCTTGTACATCAAAGGTTAAGAAAGCCGAAGCCT the PBM binding z-score was 1.6.
ACTAGTTGGTCAGCTGACGTCACACACAATTCGG was tested, and the PBM binding z-score was 0.857.
ATATGTAGGTTATCGGGTCGTTCAGTTTGCGCAT gave a PBM binding z-score of 7.3.
Work on TCTTGTAGATCCATAGAGGTTAAGAAAGTGCGCT yielded a PBM binding z-score of 1.15.
Work on TCTGCTAGGTCACCGATGGTCAGCTAATCTGCTA yielded a PBM binding z-score of 4.6.
Work on AGTCAAAGTTCAGGACGAGCTAACGTAAAGCACG yielded a PBM binding z-score of -0.565.
In the case of ACTATGAGTTGACTTAGGGCAACCGATACGACGC, the PBM binding z-score is reported as 0.0745.
CCTACTGGGCCAAAAAGGTCATTGACGCCGATAA gave a PBM binding z-score of 3.85.
Sequence GCGACTGGGGCACCAGCAGGTTACCATAACTTAA has a PBM binding z-score of 4.23.
With TGTCAAAGTTCAAGGGTAACGTAAGTATCCACAC the PBM binding z-score was -0.0175.
CCTACTGGGTCAAAAAGGTCATTGATGCCGATAA gave a PBM binding z-score of 5.6.
TTACCAGGGTGAGCTGAGGTCGTTGATCCAACTC gave a PBM binding z-score of 0.596.
TCTTGTACATCAACAGGAGGTTAAGAAAGATCGA was tested, and the PBM binding z-score was 1.52.
TCTTGTAGATCAACAGGAGGTTATGAAAGATCGA gave a PBM binding z-score of 1.42.
In the case of TCATATAGGTAATACAGGTGGAAGTCGGCATCTA, the PBM binding z-score is reported as 4.03.
Work on GCTATTAGTTGAAAGGGCCACCGAATGATTCTCG yielded a PBM binding z-score of 0.635.
Sequence CCTATTAGTTGACTATAAGGGCAACCGAAGCTCG has a PBM binding z-score of 0.032.
TATACAGGGTCAAAGGACAGAGTACGAATGTCGA gave a PBM binding z-score of 2.27.
Work on CCTCGGAGGACAACAAGAGGTCAGAGCTGCCAGA yielded a PBM binding z-score of -0.155.
TCTATTAGTTGAAGCGCAACCGACGAGTCCGTTT was tested, and the PBM binding z-score was 2.22.
In the case of ACAATGAGGTTATACGTAGATCAGGGAAGAAAGT, the PBM binding z-score is reported as 2.72.
ATCTCTAGGTAACCAAGTTAAGTGAATGCCGAAC was tested, and the PBM binding z-score was 3.43.
Work on ATCTCCAGGTAACCAAGTTCAGTGAATGCCGAAC yielded a PBM binding z-score of 0.934.
For TCTACTAGGTCAGTTGGTCAGCTAACGAGCTGCC, the PBM binding z-score was 6.44.
With GCATATAGGTAATACAAGTTGAAAGTCCGATTGT the PBM binding z-score was 4.35.
TAGCCTAGGTCATGGGCCAATATACCACGCGAAC gave a PBM binding z-score of 1.34.
Sequence GCGACTGGGGCAAAGCAGGTTACCCTAAGGTTGG has a PBM binding z-score of 4.69.
Work on CAAACTAGGTCACCGGAACGTCAAAGTCCGCATG yielded a PBM binding z-score of 8.6.
ATCTCTAGTTAAAAGTTCAGTGAATCCCGAGGAT was tested, and the PBM binding z-score was 0.0721.
For ATACCAAGGAGATCGTGAGGTCGTTGATACTAAC, the PBM binding z-score was -0.488.

What follows are sequences tested on PPARg:RXRa IVT, anti-PPARg (NR concentration 270 nM, RXRa partner concentration 90 nM) in the same assay as above.
How it was run: as §1
CGTCCAAGGTTAGAGAGGTCAGTGAATGCCGAGT showed a PBM binding z-score of 1.57.
Work on TCTAGCTGGCCAGAGGGTCACTCAAGAGGTACGG yielded a PBM binding z-score of -0.216.
In the case of TCTATTAGTTGAGTAGGGCAACCGAAACAGCGGA, the PBM binding z-score is reported as 2.75.
Sequence GGAACGAGGGCAAAGTTGAGAGCATCTGTCGACG has a PBM binding z-score of 4.7.
CCTATGAGTTGACCATAAGGGCAACCGAAGCTCG was tested, and the PBM binding z-score was 0.26.
In the case of CAAACTAGGTCACGAAAGGTCAAAGTAGAATGAC, the PBM binding z-score is reported as 9.02.
GCTAGCAGGACATTTGGGTCACTCAATGACGGGC was tested, and the PBM binding z-score was 2.12.
In the case of GCGACTGGGGCAAAGCAGGTTACCAAAAGGTTGG, the PBM binding z-score is reported as 3.6.
CCTAGTTCGTCAGGAGGTCACACACCGGATATGA showed a PBM binding z-score of 2.38.
Sequence GCTGCTAGGTCAATTGATGGTCAGCTAAAGCTCG has a PBM binding z-score of 3.1.
In the case of TCTTGTACATCAAAGGTTAAGAAAGCCGAAGCCT, the PBM binding z-score is reported as 1.77.
ACTAGTTGGTCAGCTGACGTCACACACAATTCGG showed a PBM binding z-score of 0.972.
ATATGTAGGTTATCGGGTCGTTCAGTTTGCGCAT showed a PBM binding z-score of 6.87.
For TCTTGTAGATCCATAGAGGTTAAGAAAGTGCGCT, the PBM binding z-score was 0.128.
In the case of TCTGCTAGGTCACCGATGGTCAGCTAATCTGCTA, the PBM binding z-score is reported as 4.81.
AGTCAAAGTTCAGGACGAGCTAACGTAAAGCACG gave a PBM binding z-score of 1.33.
Work on ACTATGAGTTGACTTAGGGCAACCGATACGACGC yielded a PBM binding z-score of 0.378.
Sequence CCTACTGGGCCAAAAAGGTCATTGACGCCGATAA has a PBM binding z-score of 3.99.
With GCGACTGGGGCACCAGCAGGTTACCATAACTTAA the PBM binding z-score was 4.22.
With TGTCAAAGTTCAAGGGTAACGTAAGTATCCACAC the PBM binding z-score was 4.63.
In the case of CCTACTGGGTCAAAAAGGTCATTGATGCCGATAA, the PBM binding z-score is reported as 6.85.
TTACCAGGGTGAGCTGAGGTCGTTGATCCAACTC was tested, and the PBM binding z-score was 1.4.
Sequence TCTTGTACATCAACAGGAGGTTAAGAAAGATCGA has a PBM binding z-score of 0.927.
Sequence TCTTGTAGATCAACAGGAGGTTATGAAAGATCGA has a PBM binding z-score of 0.582.
With TCATATAGGTAATACAGGTGGAAGTCGGCATCTA the PBM binding z-score was 2.31.
In the case of GCTATTAGTTGAAAGGGCCACCGAATGATTCTCG, the PBM binding z-score is reported as -0.116.
In the case of CCTATTAGTTGACTATAAGGGCAACCGAAGCTCG, the PBM binding z-score is reported as 0.399.
TATACAGGGTCAAAGGACAGAGTACGAATGTCGA showed a PBM binding z-score of 4.9.
With CCTCGGAGGACAACAAGAGGTCAGAGCTGCCAGA the PBM binding z-score was 0.669.
With TCTATTAGTTGAAGCGCAACCGACGAGTCCGTTT the PBM binding z-score was 0.202.
ACAATGAGGTTATACGTAGATCAGGGAAGAAAGT gave a PBM binding z-score of 1.93.
ATCTCTAGGTAACCAAGTTAAGTGAATGCCGAAC was tested, and the PBM binding z-score was 2.78.
For ATCTCCAGGTAACCAAGTTCAGTGAATGCCGAAC, the PBM binding z-score was 1.52.
TCTACTAGGTCAGTTGGTCAGCTAACGAGCTGCC showed a PBM binding z-score of 6.43.
For GCATATAGGTAATACAAGTTGAAAGTCCGATTGT, the PBM binding z-score was 2.61.
TAGCCTAGGTCATGGGCCAATATACCACGCGAAC was tested, and the PBM binding z-score was 3.16.
GCGACTGGGGCAAAGCAGGTTACCCTAAGGTTGG gave a PBM binding z-score of 3.9.
Work on CAAACTAGGTCACCGGAACGTCAAAGTCCGCATG yielded a PBM binding z-score of 8.71.
In the case of ATCTCTAGTTAAAAGTTCAGTGAATCCCGAGGAT, the PBM binding z-score is reported as 0.398.
With ATACCAAGGAGATCGTGAGGTCGTTGATACTAAC the PBM binding z-score was -0.258.
